From PubChem
An excerpt weighted towards active compounds, which were near 19% of everything screened.
DT40 TDP1 no CPT: qHTS for Inhibitors of human tyrosyl-DNA phosphodiesterase 1 (TDP1): qHTS in cells in absence of CPT; 420,000 compounds, 15% hits; Potency, µM (highest dose often 46.2 µM), actives largely listed as inhibitors; DT40 Tdp1-/- hTDP1 cells, no CPT, ATP luminescence, 48 h; also: nearly all actives have a fitted effect of over 55% in size
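DT40 Tdp1-/-;hTDP1 cells, no CPT (DMSO vehicle only), 400 cells/well; compounds pin-transferred; ≥48 hr, 37 °C; CellTiter-Glo 30 min RT dark, luminescence read.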
HepG2 tox: HepG2 cytotoxicity, counter-screen for TGF-b inhibitors. HepG2 CAGA-GFP viability, ATP luminescence, 18 h. Potency, µM (titrated, usually from 46.1 µM), most hits filed as cytotoxic. 410,000 compounds, 0.76% hits
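CellTiter-Glo luminescence gave cytotoxicity after 18 hours at 37 degrees C. The cells were HepG2 CAGA-GFP in 1% FBS DMEM, stimulated with 500 pg/mL TGF-beta after compound addition. %Activity was normalised to no-cell wells (complete cell-killing) and DMSO (no toxicity), and curves were fitted and classified.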
ASM inhibitor: human S-ASM enzyme inhibition; P17405; placental ASM, HMU-PC fluorogenic substrate, 60 min; Potency, µM (doses to about 57.5 µM), hits mostly inhibitors; 340,000 compounds, 0.006% hits
Target sequence (P17405 47-631 limits assumed): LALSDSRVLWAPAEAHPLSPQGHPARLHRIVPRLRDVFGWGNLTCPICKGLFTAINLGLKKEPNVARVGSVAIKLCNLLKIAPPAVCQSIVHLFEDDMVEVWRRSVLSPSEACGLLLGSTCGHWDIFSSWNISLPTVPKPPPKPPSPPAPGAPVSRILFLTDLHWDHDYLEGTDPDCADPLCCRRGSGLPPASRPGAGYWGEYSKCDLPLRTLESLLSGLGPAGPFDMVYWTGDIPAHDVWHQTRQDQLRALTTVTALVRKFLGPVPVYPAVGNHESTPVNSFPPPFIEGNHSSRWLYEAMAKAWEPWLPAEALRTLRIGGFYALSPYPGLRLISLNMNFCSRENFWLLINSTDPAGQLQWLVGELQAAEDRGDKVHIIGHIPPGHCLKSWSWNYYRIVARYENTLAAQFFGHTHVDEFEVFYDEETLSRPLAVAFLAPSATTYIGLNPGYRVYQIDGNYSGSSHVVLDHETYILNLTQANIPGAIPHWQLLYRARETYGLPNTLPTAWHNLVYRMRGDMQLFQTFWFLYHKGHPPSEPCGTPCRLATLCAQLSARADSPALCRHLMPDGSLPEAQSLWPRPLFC
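Fluorescence read-out (Ex 386 nm, Em 447 nm) after stopping the reaction at pH 10. Enzyme: ASM from human placenta; substrate HMU-PC0, 9 uM final; 60 min, 37 °C. Compound preincubation 10 min, ambient temperature.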
IL1B secr inh: inflammasome signaling inhibition, IL-1 beta readout; 360,000 compounds, 4.7% hits; THP-1 LPS/ATP IL-1B secretion, AlphaLISA, 16 h; stronger effect = lower value; activity change, % at 57.5 µM; AID 743279; in the data active = activity change below about -50%; inconclusive = mostly about -30% to -49%
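THP-1 cells pretreated 1 hr with compounds (up to 57.5 uM final), then stimulated with LPS (250 ng/mL final) plus ATP (1.25 mM final); secreted IL-1B measured by AlphaLISA after 16 hr, decreased signal indicating inhibition.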
TGFb SMAD3 inh: blocks TGF-b signaling; 410,000 compounds, 1.2% hits; Potency, µM (top dose mostly 46.1 µM), usual class: inhibitors; AID 588855; HepG2 CAGA-GFP TGF-b/SMAD3 reporter, GFP fluorescence, 18 h; TGF-beta stimulated, 500 pg/mL final; also: nearly all actives have a fitted effect of over 65% in size
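HEPG2 CAGA-GFP reporter cells (1000/well, DMEM with 1% FBS) received compounds, then recombinant TGF-beta at 500 pg/mL final for 18 hours at 37 degrees C. Per-cell GFP summed per well was normalised to unstimulated and stimulated DMSO controls before curve fitting.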
DT40 TDP1 CPT: growth inhibition of DT40 Tdp1-/-;hTDP1 cells with camptothecin (screen for TDP1 inhibitors). chicken DT40 Tdp1-/-;hTDP1 cells + 20 nM CPT, ATP luminescence, 48 h. Potency, µM (titrated, usually from 46.2 µM), actives largely listed as inhibitors. 420,000 compounds, 12% hits. AID 686979; also: nearly all actives have a fitted effect of over 55% in size
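Cell growth measured by CellTiter-Glo luminescence after a minimum 48 h, 37 C compound exposure with 20 nM CPT in Tdp1-knockout DT40 cells stably expressing hTDP1, seeded 400/well; qHTS titration format.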
Each line names hits and unclear results; the compound was inactive in the other large screens. Unless noted, calls follow the shape of the dose curve; as a rule, active = well fitted curve in the direction sought with a large enough effect; inconclusive = small, poorly fitted or top-dose-only effect, or another doubt; inactive = no such curve, though single readings can be large; an effect the other way counts as inactive or inconclusive.

CCCCOC(=O)c1ccc(NC(=O)CC2NCCNC2=O)cc1 (configuration not stated)	none (no result: ASM inhibitor, IL1B secr inh)
CCOc1ccccc1NC(=O)Cn1c(=O)nc(-c2ccccc2F)c2cc(Cl)ccc21	DT40 TDP1 no CPT 20.6µM, DT40 TDP1 CPT inconclusive (no result: ASM inhibitor, IL1B secr inh)
CS(=O)(=O)c1ccc(-n2c(=O)n(Cc3ccccc3)c(=O)c3[nH]cnc32)cc1	none
COc1cc(/C=N/NS(=O)(=O)c2ccccc2)ccc1OS(=O)(=O)c1ccc(C)cc1	none
CCOC(=O)c1c(C)n(C)c2cc(OCCN(CC)CC)ccc12	IL1B secr inh -55.1
COc1cccc(C(=O)NCC2(c3ccccc3)CCCC2)c1	DT40 TDP1 no CPT 15µM, IL1B secr inh inconclusive, DT40 TDP1 CPT inconclusive
O=C(CCC1CCCCC1)NCCN1C2=NC[C@H](Cc3ccc(O)cc3)N2C[C@H]1Cc1ccc(O)cc1	DT40 TDP1 no CPT inconclusive, DT40 TDP1 CPT inconclusive
COc1cc(/C=N/NC(N)=S)ccc1OCC(=O)Nc1ccc(C)c(C)c1	DT40 TDP1 no CPT inconclusive, TGFb SMAD3 inh inconclusive, DT40 TDP1 CPT inconclusive
CCn1c(C)nc2cc(C(=O)NN=C(C)c3ccc(C#N)cc3)ccc21	none
CCNC(=O)c1c2c(nc3ccccc13)C(=O)N(C1CCCCC1)C2	TGFb SMAD3 inh inconclusive (no result: ASM inhibitor, IL1B secr inh)
CCn1c(SCc2ccc(C(=O)Nc3cc(C)cc(C)c3)cc2)nnc1-c1ccncc1	DT40 TDP1 no CPT inconclusive, IL1B secr inh -65.1, DT40 TDP1 CPT inconclusive
CCOc1ccccc1NC(=O)C1CCN(S(=O)(=O)c2ccccc2)CC1	none (no result: ASM inhibitor, IL1B secr inh)
CCc1ccc2occ(CC(=O)Nc3c(C(=O)Nc4ccc(C)cc4)oc4ccccc34)c2c1	HepG2 tox 16µM (no result: ASM inhibitor, IL1B secr inh)
O=C(c1ccc2snnc2c1)N1CCN(c2ccccn2)CC1	IL1B secr inh -85
COc1ccc(-c2cc(C(=O)N3CCN(c4ncccn4)CC3)c3ccccc3n2)c(OC)c1	DT40 TDP1 no CPT 23µM, DT40 TDP1 CPT inconclusive
CCCCn1cc(S(=O)(=O)c2ccc(CC)cc2)c(=O)c2cc(F)c(N3CCOCC3)cc21	DT40 TDP1 no CPT 18µM, DT40 TDP1 CPT inconclusive (no result: ASM inhibitor, IL1B secr inh)
Cc1ccccc1OCc1nc2ccccc2n1Cc1ccccc1Cl	DT40 TDP1 no CPT 10.3µM, TGFb SMAD3 inh inconclusive, DT40 TDP1 CPT inconclusive (no result: ASM inhibitor, IL1B secr inh)
C/C(=N\NC(=O)c1cccc2ccccc12)c1cccnc1	none
CCC(C)Sc1cccc(-c2nc3ccc(Cl)cn3c2NCc2ccccc2)c1 (configuration not stated)	DT40 TDP1 no CPT 16µM, IL1B secr inh -54, TGFb SMAD3 inh inconclusive, DT40 TDP1 CPT 23µM
CCc1cc2cc3c(cc2nc1SCC(=O)N1CCN(C(=O)c2ccco2)CC1)OCO3	DT40 TDP1 no CPT inconclusive, IL1B secr inh inconclusive, DT40 TDP1 CPT inconclusive
COC(=O)c1ccc(Cn2nnc3sc4c(c3c2=O)CCC(C)C4)cc1 (configuration not stated)	DT40 TDP1 no CPT inconclusive, DT40 TDP1 CPT inconclusive (no result: ASM inhibitor, IL1B secr inh)
NC(=O)C1=C[C@@H](c2ccc(C(F)(F)F)cc2)C[C@@H](OCc2ccc(CO)cc2)O1	DT40 TDP1 no CPT 14.6µM, DT40 TDP1 CPT inconclusive
O=C(CN(Cc1ccc(Br)cc1)S(=O)(=O)c1ccccc1)NCC1CCCO1 (configuration not stated)	DT40 TDP1 no CPT inconclusive, DT40 TDP1 CPT inconclusive (no result: ASM inhibitor)
CC(C)(C)OC(=O)N(Cc1ccccc1)Cc1cccc(OCc2cccc(NC(=O)c3ccccc3)c2)c1	DT40 TDP1 no CPT 23µM, DT40 TDP1 CPT 23µM
Cc1cc(C)c2c(NC(=O)c3ccccc3Cl)c(C(=O)NCc3ccc(Cl)cc3)sc2n1	DT40 TDP1 no CPT inconclusive, DT40 TDP1 CPT inconclusive (no result: ASM inhibitor, IL1B secr inh)
Cc1ccc2c(c1)[C@H]1[C@H](CO2)[C@H](c2ccccc2)[C@]2(C)C(=O)N(Cc3ccc(Cl)cc3)CC(=O)N12	DT40 TDP1 no CPT 15µM, DT40 TDP1 CPT inconclusive
